Test results published in PubChem BioAssay AID1626 (SRMLSC, 2009).
About 2,000 (0.91%) of roughly 220,000 compounds were called active. About 2% were inconclusive and are not listed. Not all results are given here. Potency and affinity values are given separately. Unmarked numbers belong to inactive results. Cut-off read from the data, not from the text of the source: inconclusive = inhibition above about 80% without an active follow-up result; inactive = below that; test concentration not stated here.

Experiment: M. tuberculosis H37Rv growth inhibitors, H37Rv strain (AID 1626);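 note: bacteria incubated seven days before Alamar blue readout; 0% = bacteria only wells and 100% = bacteria with antibiotic wells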
Conditions: stronger effect = higher value, concentration not given here

Row | SMILES | inhibition [%]
1 | CCN(CC)S(=O)(=O)c1ccc(N=N/C(C(C)=O)=C(/C)O)cc1 | -10.5
2 | Cc1c(C#N)c(N=CN(C)C)c(C(=O)c2ccc(Br)cc2)n1-c1ccc(Cl)cc1 | 1.78
3 | CCn1c(C)nc2cc(S(=O)(=O)N3CCCCC3)ccc21 | -10.8
4 | CC(=O)O[C@@H]1[C@H]2[C@@H](C[C@@H](C)[C@@H]3C=CC(=O)[C@@]13C)OC(=O)[C@@H]2C | -0.99
5 | C=C1C(=O)O[C@H]2[C@H]1[C@H](OC(=O)CC(=O)O[C@@H]1C[C@@H](C)[C@@H]3C=CC(=O)[C@@]3(C)[C@H]3OC(=O)C(=C)[C@H]13)C[C@@H](C)[C@H]1C=CC(=O)[C@]12C | -7.78
6 | C=C1C(=O)O[C@@H]2C[C@@H](C)[C@H]3C=CC(=O)[C@]3(O)C[C@@H]12 | -7.5
7 | C[C@@H]1C[C@@H]2OC(=O)[C@]3(C)[C@H]2[C@@H](OC3(C)O)[C@]2(C)C(=O)C=C[C@H]12 (stereo not given in full) | -4.34
8 | CC(=O)O[C@@H]1[C@H]2[C@@H](C[C@@H](C)[C@@H]3CCC(=O)[C@@]13C)OC(=O)[C@@H]2C | -3.15
9 | COc1ccc(NC(=O)CCc2nc3ccccc3[nH]2)cc1 | -2.77
10 | CC(C)c1nc2c([nH]1)c(=O)n(C)c(=O)n2C | -8.57
11 | CCCc1cc(C(=O)Nc2ccc(C(C)=O)cc2)no1 | 79.7
12 | Cc1cc(C(=O)Nc2c(F)cc(F)cc2Br)no1 | 16.4
13 | CCCc1cc(C(=O)Nc2cc(Br)ccc2O)no1 | 78.3
14 | O=C(Nc1c(F)cc(F)cc1Br)c1cc(-c2ccc(O)cc2)on1 | 73.7
15 | CC(C)Cc1cc(C(=O)Nc2ccc(Br)cc2)no1 | 68.8
16 | CC(C)c1cc(C(=O)Nc2cc(Br)ccc2O)no1 | 43.5
17 | CCOC(=O)C1CCCN(C(=O)c2cccc(NC(=O)C(CC)CC)c2)C1 (stereo not given) | -1.45
18 | CCCCCOc1ccc(C)cc1CN(CCCl)CCCl | 5.72
19 | CCOC(=O)CNc1c(N2CCN(c3ccccn3)CC2)c(=O)c1=O | 0.74
20 | COCCn1c(C)cc(C(=O)COC(=O)c2ccc3c(c2)NC(=O)CS3)c1C | 3.82
21 | N#C/C(=C\c1cn[nH]c1-c1ccc(Cl)cc1)C(=O)NC1CC1 | 9.87
22 | CCOC(=O)COc1cc(=O)n(CC)c2ccccc12 | 7.42
23 | Cc1cc(NC(=O)/C=C/c2ccc(F)cc2)n(-c2nc3ccccc3[nH]2)n1 | 13.6
24 | Cc1cc(NC(=O)C2CCC2)n(-c2ccccn2)n1 | 2.03

Row | SMILES | inhibition [%]
25 | CCOC(=O)C(=O)Nc1cc(C)nn1-c1nc2ccccc2[nH]1 | -8.84
26 | COc1ccc(/C=C/C(=O)Nc2cc(C)nn2-c2nc3ccccc3[nH]2)cc1 | 11.4
27 | COC(C[C@@H]1O[C@H]1[C@H](O)[C@@H](C)OCc1ccccc1)OC | -4.16
28 | CCn1c2ccccc2c2nnc(NN)nc21 | -7.42
29 | O=C(/C(C=Nc1cccc(C(F)(F)F)c1)=C(/O)c1ccco1)C(F)(F)F | 0.06
30 | Cc1nn(C)c(C)c1NC(=O)CCl | -7.2
31 | CCn1c(SCC(=O)N=Nc2c(O)[nH]c3ccccc23)nnc1-c1ccc(C(C)(C)C)cc1 | -1.76
32 | Cc1[nH]c2ccc(F)cc2c1CCNC(=O)C1CCCCC1C(=O)OCC(F)(F)F (stereo not given) | 2.82
33 | O=C(NCc1ccccc1)c1ccc(Br)cc1 | -2.09
34 | Cc1[nH]n(-c2ccccc2)c(=O)c1N=Nc1ccc2c(c1)OCCO2 | -5.08
35 | Cc1ccccc1N=Nc1c(C)[nH]n(-c2ccccc2)c1=O | -1.01
36 | Cc1[nH]n(-c2ccccc2)c(=O)c1N=Nc1ccccc1 | 3.96
37 | Cc1[nH]n(-c2ccccc2)c(=O)c1N=Nc1ccccc1O | 5.76
38 | Cc1nnc(NC(=O)CCSCCC(=O)Nc2nnc(C)s2)s1 | 1.24
39 | COc1ccc(/C=C/C(=O)c2c(O)ccc3c(C)cc(=O)oc23)cc1 | 17.2
40 | O=C(COC(=O)c1ccccc1Cl)NCCC1=CCCCC1 | 4.94
41 | O=C(COC(=O)c1ccccc1O)NCCC1=CCCCC1 | 7.1
42 | O=C(NCc1ccco1)C1CCN(Cc2ccc(F)cc2)CC1 | 1.23
43 | COc1ccc(CNC(=S)Nc2cc(C)ccc2C)cc1 | 4.83
44 | C=CCn1c(SCC(=O)N2CCc3ccccc3C2)nc2ccccc2c1=O | -0.56
45 | O=C1CC(c2ccccc2Oc2cccc(Cl)c2)C(n2cncn2)C(=O)C1C1NCCc2ccccc21 (stereo not given) | -9.29
46 | Cc1cc(C)c2c(n1)sc1c(N3CCN(CCO)CC3)ncnc12 | 18.8
47 | Cc1cc(C)c2c(n1)sc1c(N3CCN(C)CC3)ncnc12 | 7.86
48 | Cc1ccc(NC(=O)NCC2CCN(Cc3cccc(Cl)c3)CC2)c(Cl)c1 | 33.5

Row | SMILES | inhibition [%]
49 | CCc1cccc(CN2CCC(CNC(=O)Nc3ccc(Cl)cc3)CC2)c1 | 0.84
50 | COCCn1c(COc2ccc(OC)cc2)nc2ccccc21 | 4.25
51 | Cc1sc(NC(=O)C2CC(Cl)=CCC2C(=O)O)c(C#N)c1C (stereo not given) | -16.1
52 | Cc1ccc(-c2nnn(CC(=O)N(c3ccc(F)cc3)C(C(=O)NC(C)(C)C)c3ccco3)n2)o1 (stereo not given) | -0.26
53 | Cc1onc(-c2c(Cl)cccc2Cl)c1C(=O)c1ccccc1 | -5.4
54 | Cc1ccc(NC(NC(=O)c2cccs2)C(Cl)(Cl)Cl)cc1 (stereo not given) | 21
55 | Cc1ccccc1NC(NC(=O)c1cccs1)C(Cl)(Cl)Cl (stereo not given) | -3.03
56 | Nc1nc(SCC(=O)Nc2ccccc2)[nH]c(=O)c1NC(=O)c1cccs1 | -5.6
57 | Cc1ccc2c(CC(=O)Nc3cccc(S(=O)(=O)N4CCOCC4)c3)coc2c1 | 5.42
58 | CC(C)C(=O)NC(CC(=O)O)c1ccccc1 (stereo not given) | -15.2
59 | Cc1nnc(SCC(=O)N/N=C/c2cc(Cl)c(O)c(Cl)c2)s1 | -3.34
60 | Cc1cc(NC(=O)/C=C/c2ccccc2)no1 | -1.33
61 | COC(=O)c1cc(-c2ccccc2)on1 | 45
62 | O=C(Nc1ccc(N2CCOCC2)c(Cl)c1)c1cccnc1Cl | -3.3
63 | Cc1cccn2c(=O)c(C=NCCO)c(Nc3ccc(Cl)cc3)nc12 | 2.37
64 | Cc1cc(=O)oc(C)c1C(=O)Nc1cccc2ccccc12 | 7.53
65 | COc1ccccc1NC(=O)c1c(C)oc2c1CCCC2 | -16.9
66 | CCN(CC)c1cc(C(F)(F)F)nc(-c2ccccn2)n1 | -2.81
67 | FC(F)(F)c1cc(Oc2ccccc2)nc(-c2ccccn2)n1 | 12.1
68 | C#CCSc1cc(C(F)(F)F)nc(-c2ccccn2)n1 | 5.1
69 | O=C(O)CSc1cc(C(F)(F)F)nc(-c2ccccn2)n1 | -6.21
70 | CN(C)c1cc(C(F)(F)F)nc(-c2ccccn2)n1 | 3.02
71 | COc1cc(C(F)(F)F)nc(-c2ccccn2)n1 | 6.27
72 | FC(F)C(F)(F)c1cc(-c2ccc(Cl)cc2)n[nH]1 | 12.2

Row | SMILES | inhibition [%]
73 | CNc1nnc(CSc2nc(C)cc(C)n2)s1 | -5.32
74 | O=C(c1cccc(C(F)(F)F)c1)C1CCCN(C(=O)CCCn2cncn2)C1 (stereo not given) | 4.12
75 | CN(CCCNC(=O)CSc1cc(=O)n(C)c2cc(Cl)ccc12)Cc1ccccc1 | 4.19
76 | COc1ccc(NC(=O)c2noc(C(C)C)c2[N+](=O)[O-])cc1 | -2.72
77 | NS(=O)(=O)c1ccc(CNC(=S)NC2CC2)cc1 | -2.38
78 | CN(Cc1ccccc1)c1ccc(N2C(=O)CCC2=O)cc1[N+](=O)[O-] | -1.08
79 | COc1ccccc1NS(=O)(=O)c1ccc(C(N)=O)cc1 | -0.48
80 | Cc1ccc2c(c1)N(CC(=O)N1CCCCC1c1cccnc1)C(=O)CO2 (stereo not given) | -4.68
81 | CCO[C@@H]1OC(C(=O)NCc2nc3ccccc3[nH]2)=C[C@H](C(C)(C)C)[C@H]1CCCO | -3
82 | O=C1C(=O)c2c(C(=O)c3ccccc3)coc2-c2ccccc21 | 4.79
83 | Cc1ccc2c3c(cccc13)-c1ccccc1C2=O | 10.1
84 | C[C@H]1COC2=C1C(=O)C(=O)c1c2ccc2c1CCCC2(C)C | -2.33
85 | Cc1ccc(C(=O)c2coc3c2C(=O)C(=O)c2ccccc2-3)cc1 | -2.44
86 | O=C(CN1CCC(n2nnc3cc(F)ccc32)CC1)NNC(=O)c1ccccc1 | -6.09
87 | N#Cc1ccc(COC(=O)c2ccccn2)cc1 | 39
88 | COc1cccc(NC(=O)CSc2ncnc3c2cnn3Cc2ccccc2)c1 | -10.6
89 | NC(=S)NNC(=O)c1ccccc1Cl | -8.81
90 | CC(C)(C)C(=O)Nc1nc(NC(=O)C(C)(C)C)nc(-c2ccccc2Cl)n1 | -0.83
91 | COc1ccc(Nc2ccc(N3C(=O)CCCC3=O)cc2[N+](=O)[O-])cc1OC | -5.4
92 | CCN1/C(=C\C(C)=O)Sc2ccc(OC)cc21 | -5.41
93 | CC(=O)NCCNc1ccc([N+](=O)[O-])cn1 | -0.44
94 | CCOC(=O)N/N=C/c1cn(CCCOc2ccccc2)c2ccccc12 | 8.89
95 | C/C(=N/N1CCN(Cc2cccc3ccccc23)CC1)c1ccco1 | -5.28
